Bioassay records: PubChem, several laboratories
Exocytosis inh: blocks lytic granule exocytosis; TALL-104 LAMP-1 surface exposure, flow cytometry; cells stimulated with thapsigargin and PMA; inhibition, % at 10 µM; hit rate 0.66% among 360,000;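 active = inhibition above about 55%, limit read from the data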
TLR9-MyD88 block: inhibitors of human TLR9-MyD88 binding; Q9NR96+Q99836; CHO BLA complementation TLR9-MyD88, CCF4 FRET ratio; inhibition, % at 4.98 µM; hit rate 0.21% among 340,000;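 active = inhibition above the mean over all tested compounds plus 3 SD, cut at about 21% in these data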;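 note: 0% = DMSO only wells and 100% = clavulanate BLA inhibitor control wells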
ABHD5-PLIN5 inh: ABHD5-PLIN5 protein interaction inhibition; Q00G26+Q8WTS1; Split G. princeps luciferase complementation, luminescence, 4 h; inhibition, % at 4 µM; hit rate 0.78% among 360,000;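 active = inhibition above the mean inhibition across every tested compound plus 3 SD, cut at about 22% in these data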;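 note: 0% = DMSO only wells and the 100% control is not disclosed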
TLR4 MyD88 comp: TLR4-MyD88 interaction inhibition in cells; O00206+Q99836; HeLa CL3-4 TLR4/MyD88 BLA complementation, FRET ratio; inhibition, % at 8.4 µM; hit rate 0.18% among 200,000; AID 861; in the data active = inhibition above about 25%;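 note: 0% = vehicle and 100% = reference inhibitor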
PRMT1 FP inh: inhibitors of human PRMT1; Q99873; recombinant PRMT1, activity-based probe fluorescence polarization; inhibition, % at 2.79 µM; hit rate 1.3% among 370,000; AID 652257;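 active = inhibition above about 21% made by adding two undisclosed values, limit read from the data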
NOD2-RIPK2 inh: inhibitors of human NOD2-RIPK2 interaction | inhibition, % at 4.98 µM | O43353 | CHO BLA complementation NOD2-RIPK2, CCF4 ratio | AID 624267 | hit rate 0.38% among 360,000; in the data active = inhibition above about 21%;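 note: 0% = vehicle only and 100% = reference blocker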
* marks the source's active call; other numbers are inactive results; x = no result shown. This is a sample that favours compounds with a hit; in the whole collection about 2.6% have one here.

SMILES	Exocytosis inh	TLR9-MyD88 block	ABHD5-PLIN5 inh	TLR4 MyD88 comp	PRMT1 FP inh	NOD2-RIPK2 inh
O=C(Nc1ccc(S(=O)(=O)N2CCOCC2)cc1)c1ccc2c(c1)S(=O)(=O)c1ccccc1C2=O	5.2	-10.5	-3.7	2.6	2.7	-3.7
CCOC(=O)c1ccc(NC(=O)COc2ccc(CNCCO)cc2OCC)cc1	-0.4	4.3	-7.9	-7.4	-0.2	-10.5
COC(=O)CSc1nc2nc(-c3cccs3)cc(C(F)(F)F)c2c(=O)[nH]1	9.5	-3.4	2.2	x	1.9	1.8
O=C(Nc1cc(S(=O)(=O)N2CCOCC2)ccc1O)c1ccc2c(c1)S(=O)(=O)c1ccccc1C2=O	-0.1	-7.0	4.2	8.5	21.5*	-8.2
CC(C)(C)NC(=O)C[C@H]1C[C@H](C(=O)N2CCCCC2)[C@@]2(CCc3ccccc3)c3[nH]c4cc(-c5ccco5)ccc4c3CCN2C1=O	2.3	-0.8	10.4	x	23.9*	1.6
CCN1CC=C2C(C#N)=C(N)C(C#N)(C#N)C(c3cc(Cl)ccc3Cl)C2C1 (configuration not stated)	-0.9	4.1	-3.6	-7.7	24.7*	2.8
CC(=O)C(=Nc1ccccc1Cl)NNc1ccc(Cl)cc1	89.4*	5.7	-4.1	-3.1	71.0*	7.0
O=C(CSc1nnc(Cc2ccccc2)n1Cc1ccco1)NC1CCCC1	-1.3	-16.8	2.3	-3.5	22.2*	-6.5
CCOc1ccc(/C=N/Nc2nc(C)cs2)c(O)c1	4.9	6.2	-3.2	x	21.4*	-3.1
Cc1cccc(NC2=C(NC(=O)c3ccccc3)C(=O)c3ccccc3C2=O)c1	22.1	-8.6	-7.8	-4.4	29.2*	3.0
O=C(Cn1nc(-c2nn(CC(=O)c3ccccc3)c3[n+]2CCCCC3)[n+]2c1CCCCC2)c1ccccc1	-4.9	x	4.1	x	-4.8	0.2
Cc1ccc(OCCn2cc(C#N)c3ccccc32)cc1	68.0*	-1.1	1.1	-4.4	0.5	-9.3
C=CCO[C@H]1CN(C(=O)OC)[C@@H](c2ccccc2Br)C[C@H]1OCC=C	x	x	x	x	-1.8	x
CCOc1ccc(NC(=O)c2sc3nc(N4CCOCC4)c4c(c3c2N)CC(C)(C)OC4)cc1	3.2	-0.7	0.0	x	3.1	-6.5
CN(C)CCCNC(=O)/C(=C/c1ccc(-c2ccc([N+](=O)[O-])cc2)o1)NC(=O)c1ccccc1	9.5	6.5	4.4	x	-2.2	12.2
Clc1ccc(CSc2nncn2-c2ccccn2)cc1	-1.0	9.0	-3.4	-2.8	0.3	2.3
CN1C(=O)NC(c2ccccc2[N+](=O)[O-])C2=C1CCCC2=O (configuration not stated)	2.6	-1.3	2.8	x	36.3*	-5.9
Cc1ccccc1N(C(=O)c1snc(C(N)=O)c1N)C(C(=O)NCc1ccccc1)c1ccc(O)cc1 (configuration not stated)	63.6*	-12.8	-7.9	x	-4.6	1.1
C#CCOCCOCCOCCNc1nc(N2CCN(C(=O)[C@H](CCCCN)n3cc([C@@H](N)C(C)CC)nn3)CC2)nc(N2CCN(C(=O)[C@H](Cc3cc4ccccc4[nH]3)n3cc([C@@H](N)CC(C)C)nn3)CC2)n1 (some centres not stated)	28.1	6.0	24.1*	-14.7	x	-3.3
Oc1ccc(O)c(Cc2nc3ccccc3[nH]2)c1	-0.5	2.8	14.7	-3.0	30.2*	-0.9
CC(C)=NNc1cc([N+](=O)[O-])cc2c1C(=O)N(C)S2=O (configuration not stated)	8.3	-5.9	-19.8	-18.6	13.3	3.5
C[C@H](CO)N1C[C@H](C)[C@@H](CN(C)C(=O)Cc2cccnc2)Oc2ncc(C#CCc3ccccc3)cc2C1=O	x	x	x	x	4.3	x
COC(=O)CC1SC(=O)NC1=Nc1ccc(O)cc1 (configuration not stated)	-6.4	-2.9	6.5	4.1	-0.6	4.5
Cc1cc(NCCCCCCCNc2cc(C)nc3cc([N+](=O)[O-])ccc23)c2ccc([N+](=O)[O-])cc2n1	26.5	-4.9	-7.7	x	-3.3	1.9
Cn1cc(C(=O)N/N=C/C=C/c2ccccc2)ccc1=O	0.5	1.5	1.8	2.6	3.8	7.5
SMILES	Exocytosis inh	TLR9-MyD88 block	ABHD5-PLIN5 inh	TLR4 MyD88 comp	PRMT1 FP inh	NOD2-RIPK2 inh
COC(=O)C1=C(C)N(C)C(=NCc2ccc(OC)cc2)NC1c1ccc(C(F)(F)F)cc1 (configuration not stated)	x	x	x	x	-2.2	x
COC(=O)C1=C(C)N(Cc2ccccc2)C(=NCc2ccccc2)N[C@H]1c1cccc(C(F)(F)F)c1	-11.6	-1.3	2.0	x	x	13.8
CC1=CC(=O)C(C(C)C)=C/C1=N\OS(=O)(=O)c1ccccc1	x	x	x	x	7.9	x
COc1ccc2c(c1OC)C(=O)OC2Nc1nc(-c2cc3ccccc3oc2=O)cs1 (configuration not stated)	79.1*	0.2	1.1	8.3	0.6	-13.1
Cc1cc(N2CCN(CC(C)(C)O)C[C@@H]2C)ccc1N1CCN(Cc2ccccc2)[C@@H](C)C1	x	x	x	x	8.9	x
C[N+](C)=C1SCC(C)(/C=N/O)S1 (configuration not stated)	107.5*	-9.7	-15.8	x	6.3	0.5
